{
  "source": "PubChem BioAssay (Tox21)",
  "note": "Inconclusive results are not listed. Where a call stands in place of a potency, no number is given. Calls of active or inactive are those of the source. Calls follow the shape of the dose curve; as a rule, active = well fitted cell-killing curve with a large enough effect in the repeat runs; inconclusive = weak or mixed curves, or effect the other way; inactive = flat fitted curve, though single readings scatter. Potency is read from the fitted curve at half-maximal effect.",
  "data": [
    {"experiment": "cAMP Responsive Elements (CRE) small molecule agonists, cell-based qHTS assay: qHTS cell viability counter screen (AID 2060914); also: nearly all actives have a fitted effect of over 50% in size", "conditions": "CRE-bla HEK293T viability, CellTiter-Glo luminescence, 5 h; series mostly up to 92.4 µM", "in_short": "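CRE-bla HEK293T cells in 10% dialyzed FBS medium were exposed to compounds for 3 h at 37C after 18 h plating. CellTiter-Glo was then added in the same wells, and luminescence was read after 30 min at room temperature.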", "values": [
      {"smiles": "CC(NC(CCc1ccccc1)C(=O)O)C(=O)N1C(=O)N(C)CC1C(=O)O", "note": "(stereo not given)", "Potency": "inactive"},
      {"smiles": "CCC1(CO)COCOC1", "Potency": "inactive"},
      {"smiles": "COc1ccc(CCN(C)CCCN2CCc3cc(OC)c(OC)cc3CC2=O)cc1OC", "Potency": "inactive"},
      {"smiles": "COc1cc2nc(N3CCN(C(=O)c4ccco4)CC3)nc(N)c2cc1OC", "activity change, negative = cytotoxicity": "4.06% [at 18.9 µM] (inactive)"},
      {"smiles": "c1ccc(C[n+]2cccc3ccccc32)cc1", "Potency": "inactive"},
      {"smiles": "NC=O", "Potency": "inactive"},
      {"smiles": "CCCCC(CC)COC(=O)CS", "note": "(stereo not given)", "Potency": "inactive"},
      {"smiles": "C=CC(OCC)OCC", "Potency": "inactive"},
      {"smiles": "Oc1cc2ccccc2cc1O", "Potency": "inactive"},
      {"smiles": "CCCCCOc1ccccc1/C(=C\\SC)n1ccnc1", "Potency": "inactive"},
      {"smiles": "NC(=O)COCCN1CCN(C(c2ccccc2)c2ccc(Cl)cc2)CC1", "note": "(stereo not given)", "Potency": "inactive"},
      {"smiles": "Cc1cccnc1", "Potency": "inactive"},
      {"smiles": "O=C(OCc1ccccc1)c1ccc(O)cc1", "Potency": "inactive"},
      {"smiles": "O=C(c1ccccc1)c1ccc(O)cc1O", "Potency": "inactive"},
      {"smiles": "C=C[Si](OC(=C)C)(OC(=C)C)OC(=C)C", "Potency": "inactive"},
      {"smiles": "NC(=O)OCC(COC(N)=O)c1ccccc1", "Potency": "inactive"},
      {"smiles": "O=C1CCN(c2ccccc2)N1", "Potency": "inactive"},
      {"smiles": "C=CC1CC2C=CC1C2", "note": "(stereo not given)", "Potency": "inactive"},
      {"smiles": "CC(=O)CCC=C(C)C", "Potency": "inactive"},
      {"smiles": "Brc1ccccc1-c1ccccc1", "Potency": "inactive"},
      {"smiles": "CCO[Si](CCC#N)(OCC)OCC", "Potency": "inactive"},
      {"smiles": "N[C@@H](CCC(=O)N[C@@H](CS)C(=O)NCC(=O)O)C(=O)O", "activity change, negative = cytotoxicity": "-1.41% [at 18.9 µM] (inactive)"},
      {"smiles": "COc1ccc(COC(C)=O)cc1", "Potency": "inactive"},
      {"smiles": "CCCCCCCCCCCCCCCCCCOCCO", "activity change, negative = cytotoxicity": "-6.34% [at 18.9 µM] (inactive)"},
      {"smiles": "Nc1nc(N)nc(-c2ccccc2)n1", "Potency": "inactive"},
      {"smiles": "OC1CCCCC1c1ccccc1", "note": "(stereo not given)", "Potency": "inactive"},
      {"smiles": "CNS(=O)(=O)CCc1ccc2[nH]cc(C3CCN(C)CC3)c2c1", "Potency": "inactive"},
      {"smiles": "CCCCNc1ccc(NCCCC)c2c1C(=O)c1ccccc1C2=O", "activity change, negative = cytotoxicity": "-7.45% [at 18.9 µM] (inactive)"},
      {"smiles": "Nc1ccc(Cl)c(N)c1", "Potency": "inactive"},
      {"smiles": "Cc1c(C)c2c(c(C)c1OC(=O)CCC(=O)OCCO)CC[C@@](C)(CCC[C@H](C)CCC[C@H](C)CCCC(C)C)O2", "Potency": "26.6 µM (active)"},
      {"smiles": "CC(C)C(=O)OCC(C)(C)C(O)C(C)C", "note": "(stereo not given)", "Potency": "inactive"},
      {"smiles": "N#CCCOCCOCCC#N", "Potency": "inactive"},
      {"smiles": "CN(C)c1ccc(C=O)cc1", "Potency": "inactive"},
      {"smiles": "Cn1sccc1=O", "Potency": "inactive"},
      {"smiles": "O=C(O)c1c(O)c(-c2ccccc2)nc2ccccc12", "Potency": "inactive"},
      {"smiles": "CC(O)CN(CCCN(C)C)CCCN(C)C", "note": "(stereo not given)", "Potency": "inactive"},
      {"smiles": "C/C=C/C=C/CCCCCCCO", "Potency": "inactive"},
      {"smiles": "CC/C(=C(/c1ccc(O)cc1)c1ccc(OCCN(C)C)cc1)c1ccccc1", "Potency": "inactive"},
      {"smiles": "CC(O)Cn1cnc2c1c(=O)n(C)c(=O)n2C", "note": "(stereo not given)", "Potency": "inactive"},
      {"smiles": "COc1ccnc(CS(=O)c2nc3ccc(OC(F)F)cc3[nH]2)c1OC", "note": "(stereo not given)", "Potency": "inactive"}
    ]}
  ]
}
